Results: PubChem BioAssay AID2551 (National Center for Advancing Translational Sciences (NCATS), 2010)
Screen size: about 310,000 compounds; about 17,000 (5.5%) were called active. Not shown: some 11% with an inconclusive outcome. For the sample, actives were picked, then their nearest neighbours and some compounds at random. Values without a mark were called inactive. Calls follow the shape of the dose curve; as a rule, active = well fitted inhibition curve with a large enough effect; inconclusive = small, poorly fitted or top-dose-only effect, or effect the other way; inactive = no such curve, though single readings can be large or run the other way.

molecular target: Nuclear receptor ROR-gamma (Mus musculus) (UniProt P51450); test: qHTS for inhibitors of ROR gamma transcriptional activity; settings: Drosophila S2 Gal4-RORgamma UAS-luciferase reporter, 20 h; series mostly up to 53.6 µM; activity change, negative = inhibition: at the top concentration; also: nearly all actives have a fitted effect of over 60% in size
In short: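 ROR gamma transcriptional activity was tracked as Gal4-UAS luciferase output in stably transfected Drosophila Schneider cells, with compound added 1 hr before 700 uM copper sulfate induction and a 20 hr ambient-temperature incubation.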
% is scaled to controls: 0 for no effect and ±100 for the full control effect; potency is read from the fitted curve at half-maximal effect.

Chain of Nuclear receptor ROR-gamma (Mus musculus) (P51450 whole entry, looked up, the tested form may be a part): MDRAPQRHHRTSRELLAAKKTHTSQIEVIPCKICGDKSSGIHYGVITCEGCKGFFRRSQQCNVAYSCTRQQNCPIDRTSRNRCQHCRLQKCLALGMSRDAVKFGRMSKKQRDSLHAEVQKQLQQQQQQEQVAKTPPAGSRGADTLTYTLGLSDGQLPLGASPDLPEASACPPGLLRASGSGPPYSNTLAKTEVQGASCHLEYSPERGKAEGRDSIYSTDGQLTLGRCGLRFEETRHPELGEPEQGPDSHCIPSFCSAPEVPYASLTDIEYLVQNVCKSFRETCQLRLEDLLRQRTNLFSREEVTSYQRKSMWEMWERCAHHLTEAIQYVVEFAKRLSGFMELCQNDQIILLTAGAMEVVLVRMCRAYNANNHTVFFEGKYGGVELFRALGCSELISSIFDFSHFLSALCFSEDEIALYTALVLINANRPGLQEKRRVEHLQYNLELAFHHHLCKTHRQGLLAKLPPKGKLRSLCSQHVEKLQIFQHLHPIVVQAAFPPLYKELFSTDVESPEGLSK

SMILES | activity change, negative = inhibition | Potency
CCc1nnc(NC(=O)C2CCCN2S(=O)(=O)c2ccccc2)s1 (configuration not stated) | 28.2% | 
CS(=O)(=O)c1sc(C(=O)NC(=S)Nc2ccc(OC(F)(F)F)cc2)c2c1C=CCC2 |  | 7.08 µM (active)
Cc1ccc(S(=O)(=O)N2CCOCC2)cc1C(=O)NC(=S)N(Cc1ccccc1)C(C)C |  | 1.26 µM (active)
Cc1ccc2[nH]c(C)c(CCNC(=O)NC3CCCCC3)c2c1 | 25.9% | 
COc1ccc(NS(=O)(=O)c2ccc(Oc3c(C#N)cccc3C#N)cc2)cc1 |  | 7.94 µM (active)
COc1ccc(/C=N/NC(=O)c2ccc(Cl)cc2)cc1COC(C)=O | 1.99% | 
COc1ccc(C2=NS(=O)(=O)N(C)C(C(=O)N3CCCCC3)=C2)cc1 | 15% | 
COc1ccc(CNC(=O)C2CCN(C(=O)c3ccco3)CC2)cc1 | -27.8% | 
CCCCn1c(CCCNC(=O)CC)nc2ccccc21 | -14.6% | 
N#CCC(=O)NC1CCC(CC2CCC(NC(=O)CC#N)CC2)CC1 (configuration not stated) | 21.4% | 
C=C1C(=O)C23C(O)C1CCC2[C@]12COC3(O)C(O)C1C(C)(C)CC[C@H]2O (some centres not stated) |  | 0.708 µM (active)
CCOC(=O)C1CCCN(C(=O)/C=C/c2ccc(OC)cc2)C1 (configuration not stated) | 1.88% | 
COc1ccc(C2C3=C(CCCC3=O)N(CC(=O)O)C3=C2C(=O)CCC3)cc1 | -18.3% | 
Cn1cc(S(=O)(=O)Nc2ccc(Cl)cc2Cl)c(=O)n(C)c1=O | -23.8% | 
C[C@H]1[C@H]2c3nc4ccccc4n3C[C@H]1ON2C1CCCCC1 |  | 11.2 µM (active)
O=C(c1ccc[nH]c1=S)N1CCN(S(=O)(=O)c2ccc(Br)cc2Cl)CC1 |  | 22.4 µM (active)
CC(=O)c1ccc(NC(=O)c2sc3nc4n(c(=O)c3c2C)CCCCC4)cc1 | 34.7% | 
COc1ccc(-c2ccc(CNCCCN3CCOCC3)o2)cc1Cl | -15.8% | 
Cc1cccc(OCC(=O)Nc2ccccc2F)c1 | -0.216% | 
O=C(Nc1nnc(-c2ccc(Cl)cc2)o1)c1ccccc1Br |  | 2.51 µM (active)
CCC(=O)N1c2ccc(S(=O)(=O)NCc3ccco3)cc2CC1C (configuration not stated) | 5.4% | 
Cc1ccc(Cn2c(=N)c(S(=O)(=O)c3ccc(C)cc3)cc3c(=O)n4ccccc4nc32)cc1 | -23.8% | 
COc1ccccc1CNc1nc(-c2c(C)noc2C)nc2ccccc12 | -13.7% | 
C/C(=N\NC(=O)NC1CCCCC1)c1ccc(OC(F)F)cc1OC(F)F | -26.9% | 
CCn1c(CSCc2c(Cl)cccc2Cl)n[nH]c1=S |  | 3.16 µM (active)
S=c1[nH]nc(-c2ccc(Cl)cc2)n1CC1CCCO1 (configuration not stated) |  | 11.2 µM (active)

SMILES | activity change, negative = inhibition | Potency
CCN(CC)CCn1cnc2c1c(=O)[nH]c(=O)n2Cc1ccccc1 |  | inactive
Cc1ccc(C(=O)O/N=C(\N)c2ccccn2)cc1Cl | 35.7% [at 1.91 µM] | 
Cn1nccc1C(=O)N1CCCC(C(=O)c2ccc(Oc3ccccc3)cc2)C1 (configuration not stated) | 41.3% | 
O=C(CCOc1ccccc1)NCc1ccccc1 | 5.22% [at 0.365 µM] | 
CC(=O)Nc1ccc(S(=O)(=O)N(C)c2nc3ccccc3nc2Cl)cc1 | 44% | 
O=S(=O)(c1ccc(F)cc1)N1CCN=C1SCc1cccc(F)c1 | 0.749% | 
CCOC(=O)C1=C(O)CSC1=Nc1cccc(Cl)c1 | -0.427% | 
COc1ccccc1NC(=O)CSc1nnc(CNC(=O)c2ccccc2F)o1 | -11.2% | 
CC(=O)c1ccc(N2CCN(CC(O)c3ccccc3)CC2)cc1 (configuration not stated) | -14.4% | 
CSCCC(NS(=O)(=O)c1ccc(C)cc1)C(=O)NCCc1c[nH]c2ccccc12 (configuration not stated) | -0.592% | 
COc1ccc(-c2cc(=O)oc3cc(OC(C)C(=O)NCC4CCC(C(=O)O)CC4)ccc23)cc1 (configuration not stated) | 10.8% | 
COc1ccc(-c2c3c(=O)n(C)c(=O)n(C)c3cn2-c2cccc(OC)c2)cc1 | 44.8% | 
NC(=O)c1ccc(Nc2ccc3c(c2)CCC3)c([N+](=O)[O-])c1 | 37.1% | 
Cc1ccnc(N2C(=O)c3ccc([N+](=O)[O-])cc3C2=O)c1 | -16.3% | 
COc1ccc(-n2ncc3c(SCC(=O)NNC(C)=O)ncnc32)cc1 | -14.4% | 
Cn1c(-c2ccc(F)cc2)cnc1SCC(=O)NNC(=O)Cc1ccccc1 | -1.11% | 
O=C(CN1CCN(c2ccc(O)cc2)CC1)Nc1ccc(-c2ccccc2)cc1 | -1.13% | 
N#Cc1cccc(-c2nc3cnc(N4CCNCC4)nc3n(C3CC3)c2=O)c1 |  | 12.6 µM (active)
COc1ccc(-c2nc(SCC(=O)N3CCCC3)n[nH]2)cc1 | 29.5% | 
COc1cccc(S(=O)(=O)NCc2ccc(C(=O)NCc3ccccn3)cc2)c1 | -42.1% | 
Cc1nnc(N/N=C/c2ccccn2)[nH]c1=O | -33.5% | 
Oc1c(Cl)cc(Cl)c(Cl)c1Cc1c(O)c(Cl)cc(Cl)c1Cl |  | 5.62 µM (active)
Cc1cccc(OC(C)C(=O)N2CCc3ccccc3C2)c1 (configuration not stated) | -19.3% | 
Cc1ccc2nc3c(cc(C(=O)NCCc4ccccc4)c(=N)n3CC3CCCO3)c(=O)n2c1 (configuration not stated) | 20.8% | 
COc1ccc(C2c3[nH]c4ccccc4c3C[C@H]3C(=O)N(CC(C)C)CC(=O)N23)c(OC)c1 (some centres not stated) | 19.1% | 
COC(=O)/C=C\C(=O)Nc1cccc([N+](=O)[O-])c1 |  | 3.16 µM (active)

SMILES | activity change, negative = inhibition | Potency
Cc1ccc(CN(CC(=O)NC2CCCCC2)C(=O)c2csnn2)cc1 | -2.84% | 
O=C(CCSc1ccccc1)NCCSc1ccccn1 | 24.1% | 
COc1ccc(C=Nc2cccc3ncccc23)cc1 | -11% | 
O=C(Nc1ccccc1C(F)(F)F)N1CCCC1c1cccnc1 (configuration not stated) | -3.95% | 
Cc1ccc(-c2c3c(=O)n(C)c(=O)n(C)c3cn2-n2cnnc2)cc1 |  | 15.8 µM (active)
CCOc1ccccc1NS(=O)(=O)c1cc2c3c(c1)C(C)C(=O)N3CCC2 (configuration not stated) | 8.24% | 
Cc1cccc(NC(=S)N2CCC(c3nc4ccccc4s3)CC2)c1 |  | 12.6 µM (active)
C=CCSc1nnc(N2C(=O)C(O)=C(C(=O)c3ccco3)C2c2ccc(F)cc2)s1 (configuration not stated) | 0.341% | 
CC(C)CNC(=O)C(=O)NCC(c1ccc2c(c1)OCO2)N1CCOCC1 (configuration not stated) | -9.72% | 
Cc1cccc(CS(=O)(=O)c2ncc(Cl)c(C(=O)Nc3ccc(F)cc3)n2)c1 |  | 6.31 µM (active)
Cc1cc2c(c(=O)n1Cc1ccccc1)C1O[C@](CCCCN3C(=O)c4ccccc4C3=O)(Cc3ccccc31)O2 | 18.4% [at 10 µM] | 
NC(=O)C1CCCN(CC(=O)N2CCN(c3ccccc3)CC2)C1 (configuration not stated) | 10% | 
O=S(=O)(Oc1ccccc1C(=S)N1CCOCC1)c1ccc(Cl)cc1 | -1.78% | 
COc1cccc(OC)c1C(=O)Nc1c(C(=O)N2CCN(c3ccccn3)CC2)oc2ccccc12 | 26.4% | 
O=C(/C=C/c1ccco1)Nc1cccc(-c2nc3ccccc3[nH]2)c1 | 23.4% | 
CC(=O)Oc1ccc(N(C(C)=O)S(=O)(=O)c2ccc3ccccc3c2)cc1Br | 40.7% | 
CC(=O)Nc1nc2ccccc2n1Cc1ccc(C)cc1 |  | 1.26 µM (active)
CC(=O)Nc1ccc(N2C(=O)C3C4C=CC(CC4)C3C2=O)cc1 (configuration not stated) | 7.84% | 
O=C(NC(=S)Nc1ccc(Cl)cc1Cl)C1CC1 |  | 5.01 µM (active)
O=C(CN1CCN(Cc2ccccc2)CC1)Nc1ccc(F)c(F)c1 | -18.2% | 
Cc1ccc(-c2csc(NC3OC(=O)c4ccccc43)n2)cc1 (configuration not stated) | -5.54% | 
CC1CC(C)CN(C(=O)C2CC(=O)N(c3ccc(F)cc3)C2)C1 (configuration not stated) | -8.45% | 
O=C(Nc1nnc(-c2ccccc2)o1)c1cc(-c2cccs2)nc2ccccc12 |  | 4.47 µM (active)
COc1ccc(C(=O)Nc2ccc(C(=O)NCC3CCCO3)cc2)c(OC)c1OC (configuration not stated) | -19.2% | 
C=CCn1c(CCc2ccc(OC(C)C)cc2)n[nH]c1=S | 1.5% | 
